# Measured values published in PubChem BioAssay AID2673 (National Center for Advancing Translational Sciences (NCATS), 2010).
# Results filed as inconclusive are left out. Calls of active or inactive are those of the source. Calls follow the shape of the dose curve; as a rule, active = well fitted activation curve with a large enough effect; inconclusive = small, poorly fitted or top-dose-only effect; inactive = no such curve, though single readings can be large or run the other way.
# Assay: qHTS Multiplex Assay to Identify Dual Action Probes in a Cell Model of Huntington: Cytoprotection confirmation (ATP)
# Conditions: PC12 HttQ103 induced, ATP luminescence 40 h; series mostly up to 46.1 µM; cytoprotection, positive = protection: at the top concentration
# Description: NIH Chemical Genomics Center [NCGC]
# NIH Molecular Libraries Probe Production centers Network [MLPCN]
# Assay Submitter (PI): Wei Zheng
# Huntington's disease is a neurodegenerative disorder caused by a trinucleotide repeat expansion in Exon 1 of the Huntingtin gene. The CAG trinucleotide encodes glutamine and polyglutamine expansions cause cell death in selective areas of the brain. Huntington polyglutamine repeats have the tendency to form aggregates which are observable in later stages of the disease. The exact nature of the aggregates, whether toxic, protective, or insignificant, is unclear.
# A stable PC12 cell line containing a gene fusion of Exon 1 of the Huntingtin gene linked to GFP under the control of the inducible ecdysone promoter were used as the cell-based model of Huntington Disease for high throughput screening. Exon 1 of the Huntingtin gene contained an expansion of 103 polyglutamines (Q103) which, when expressed, caused cell death and distinct, bright GFP aggregates. The amount of cell death and the size and intensity of GFP aggregates increased over time and induction level. The cell death were quantified with a measurement of ATP content in the cells. A maximal 40-50% of cell death was observed when the Huntington gene was induced in this cell line.
# We optimized this assay in a homogeneous 1536 well format. A quantitative high throughput screen (qHTS) was conducted on the PC12 cells which were induced to express the toxic fusion construct. Small molecules which prevented cell death were identified by using a luminescent ATP quantification method (Perkin Elmer's ATPlite).
# PC12 cells stably containing a construct with an ecdysone inducible promoter expressing GFP fused to the exon 1 of HTTQ103 (Huntington protein which containing a 103 ployglutamine expansion) were used.
# NCGC Assay Protocol Summary:
# Sequence, Parameter, Description
# 1, Reagent, 5 uL 1500 cells/well 1536 TC treated White clear bottom plate
# 2, Compound, 23 nL Tebufenozide inducer (100 nM final) to all columns
# 3, Compound, 23 nL 40 uM to 0.5 nM Libraries
# 5, Reagent, 5 ul ATPLite cell death assay reagent
# 6, Detector, 4 sec integration with a Viewlux Luminescent
# Media consisted of phenol red free DMEM + 5% equine serum (Hyclone # SH30072.03 ), 5% supplemented Bovine Calf Serum (Hyclone # SH30074.03 ), 1x pen/strep, no G418
SMILES,"cytoprotection, positive = protection",Potency
C[C@@]1(CO)[C@H](O)CC[C@@]2(C)[C@H]1CC[C@H]1C[C@@H]3C[C@@]12CC[C@]3(O)CO,-47.8% (inactive),
O=C1C=C2C=C[C@H]3C[C@@]2(O1)[C@H]1CCCCN31,58% (inactive),
CC[C@]1(C2=NCCN2)Cc2ccccc2O1,-1.9% (inactive),
O=C1C=C2C=CC3C[C@@]2(O1)C1CCCCN31 (stereo partly drawn),,12.6 µM (active)
O=C1C=C2C=C[C@H]3C[C@]2(O1)[C@@H]1CCCCN13,66.7% (inactive),
CCC(C)C(=O)OC1C(O)C2C(CN3CC(C)CCC3[C@]2(C)O)C2C[C@]34O[C@@]5(O)C(OC(=O)C(C)(O)CC)CCC3(C)C5C(OC(C)=O)C(OC(C)=O)C4[C@@]21O (stereo partly drawn),-18.1% (inactive),
C[C@H]1CC[C@@]2(NC1)O[C@@H]1C[C@H]3[C@@H]4CC=C5C[C@@H](O)CC[C@]5(C)[C@@H]4CC[C@]3(C)[C@@H]1[C@@H]2C,3.58% (inactive),
Oc1cc(Cl)ccc1Oc1ccc(Cl)cc1Cl,-9.42% (inactive),
